Results published in PubChem BioAssay AID686978 (National Center for Advancing Translational Sciences (NCATS), 2013).
Hit rate of the full screen: of about 420,000 compounds, about 64,000 (15%) were called active. Roughly 27% stayed inconclusive and do not appear here. Calls follow the shape of the dose curve; as a rule, active = well fitted inhibition curve with a large enough effect; inconclusive = small, poorly fitted or top-dose-only effect; inactive = flat fitted curve, though single readings scatter. Not all results are given here. Entries that show only a call come without a potency.

experiment: qHTS for Inhibitors of human tyrosyl-DNA phosphodiesterase 1 (TDP1): qHTS in cells in absence of CPT; settings: DT40 Tdp1-/- hTDP1 cells, no CPT, ATP luminescence, 48 h; activity change, negative = growth inhibition: at 46.2 µM (top of the series); also: nearly all actives have a fitted effect of over 55% in size
Outline: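 No-CPT arm: Tdp1-/-;hTDP1 DT40 cells (400/well) plus compounds, incubated ≥48 hr at 37 °C. Readout CellTiter-Glo luminescence.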
Potency is read from the fitted curve at half-maximal effect.

SMILES	Potency
Cc1ccc(C(=O)NCC(=O)OCC(=O)Nc2cccc(S(=O)(=O)N3CCCC3)c2)cc1C	inactive
COc1ccc(NC(=O)c2ccco2)cc1NC(=O)c1ccc(C#N)cc1F	inactive
COc1cccc(NC(=O)CN(C)C(=O)CSC(=S)N2CCCC2)c1	inactive
COc1ccc(C2(Nc3cccc(F)c3)C(=O)c3ccccc3C2=O)cc1	inactive
O=C1CCC(=O)N1CCOP1(=O)COc2ccccc2OC1	inactive
CCS(=O)(=O)c1ccc(-c2cccc(NC(=O)c3ccc(Br)o3)c2)nn1	inactive
CC1(C(=O)NS(=O)(=O)c2ccc(C#N)cc2)CCN1C(=O)CC1CCCC1 (stereo not drawn)	inactive
Cc1ccccc1NC(=O)NCC1CCN(Cc2cccc(Cl)c2)CC1	inactive
O=C(C1=C(O)C(=O)N(CCOCCO)C1c1ccccn1)c1cccs1 (stereo not drawn)	inactive
O=C(O)CCC(=O)Nc1nc2ccc([N+](=O)[O-])cc2s1	inactive
COCC(=O)N1CCc2ccc(NC(=O)c3ccccc3Cl)cc2C1	inactive
COc1ccccc1NS(=O)(=O)c1ccc(C(=O)N2CCN(c3ccccc3O)CC2)cc1	16.4 µM (active)
Cc1ccc(CNC(=O)CCS(=O)(=O)c2ccc3c(c2)CC(C)N3C(=O)C2CC2)o1 (stereo not drawn)	25.9 µM (active)
O=C(COc1ccc(Cl)cc1[N+](=O)[O-])N1CCCCC1	inactive
CCN1CCN(CCCCOc2ccccc2F)CC1	inactive
O=C(Nc1ccccc1C(=O)N1CCOCC1)C1CCC(=O)N1C1CCCC1 (stereo not drawn)	inactive
COCCNC(=O)c1ccc(S(=O)(=O)c2ccc(Cl)cc2)c(NC(C)=O)c1	inactive
O=C(CSc1nnc(Cc2ccccc2)n1-c1ccccc1)N1CCOCC1	inactive
COc1ccc(S(=O)(=O)NCC(=O)NC2CC2)cc1OC	inactive
CCN(CC)S(=O)(=O)c1ccc(OC(C)C)c(N)c1	inactive
CS(=O)(=O)c1ccc(-c2nnn(CC(=O)Nc3ccc4c(c3)OCCO4)n2)cc1	inactive
C=CCn1c(SCC(=O)CC(=O)OCC)nc2cc(C(=O)N3CCC(C(N)=O)CC3)ccc2c1=O	inactive

SMILES	Potency
CCN(CC)CCNC(=O)Cn1cnc2sc(C)c(S(=O)(=O)N3CCOCC3)c2c1=O	inactive
CCOCCCNC(=O)c1c[nH]c2cc(C)ccc2c1=O	inactive
Cc1c(CN2CCCCC2)c(O)n(CCO)c(=O)c1C#N	inactive
CCN1C(=NCCc2cccnc2)N[C@@H](c2ccccc2)[C@H](C(=O)OC)[C@H]1C	inactive
CCOc1ccccc1NC(=O)CCN1CCN(S(=O)(=O)c2ccc(OC)cc2)CC1	inactive
Cc1cccc(NC(=O)CN2C(=O)CNC2=O)c1	inactive
CCc1ccc(NC(=O)Cn2ncn3c(cc4ccccc43)c2=O)cc1	inactive
CS(=O)(=O)c1ccc(Cl)c(NC(=O)COC(=O)c2cccc(S(=O)(=O)N3CCCC3)c2)c1	inactive
Cc1ccc(CN2CCN(/N=C/c3ccco3)CC2)c(C)c1	inactive
O=C(O)CN1CCN(C(c2ccccc2)c2ccccc2)CC1	inactive
Cc1ccc(NC(=S)NC2CCCC2)cc1	inactive
CCC(=O)Nc1nc2ccccc2n1Cc1ccccc1C	14.6 µM (active)
Cc1ccc2nc(COc3ccccc3NC(=O)Nc3ccc(F)c(Cl)c3)cc(=O)n2c1	14.6 µM (active)
COc1ccc(C(=O)Nc2onc3c2CCCC3)cc1	inactive
N=C1C(c2nc3ccccc3s2)=C(O)CN1NC(=O)c1ccc([N+](=O)[O-])cc1	23.1 µM (active)
COc1cccc(CNCc2c(C(=O)O)n(Cc3ccc(C)cc3)c3cc(C)ccc23)c1OC	16.4 µM (active)
O=C(NCCCCO)C(F)(F)C(F)(F)C(F)(F)C(=O)NCCCCO	inactive
O=C(Nn1cnc2ccccc2c1=O)c1ccc(F)cc1Cl	inactive
CC(C)CC(=O)Nc1cc(C(F)(F)F)ccc1N1CCOCC1	inactive
CCCn1c(N)c(C(=O)CSc2nnc(Cc3cccs3)n2C2CC2)c(=O)[nH]c1=O	inactive
NC(=O)COc1ccc(NC(=O)c2ccccc2-c2ccccc2)cc1	inactive
COc1ccc(OC)c(NC(=O)CSc2nc3cccnc3n2C)c1	16.4 µM (active)

SMILES	Potency
O=S(=O)(c1cccc(C(F)(F)F)c1)N1CCN(c2cnccn2)CC1	inactive
COc1ccc(CCNC(=O)Cn2c(=O)n(CC3CCCO3)c(=O)c3ccccc32)cc1OC (stereo not drawn)	inactive
CCCC(=O)Nc1ccc2oc(-c3ccc(O)c(Br)c3)nc2c1	inactive
O=C(CN1CCN(C(=O)c2ccco2)CC1)Nc1ccc2c(c1)OCO2	inactive
CCC(=O)c1ccc(OCC(=O)OCC(=O)N2CCc3ccccc3C2)cc1	inactive
CCc1nc2c(OCc3ccc(C(F)(F)F)cc3)cccn2c1N(C)C(=O)CC(C)C	20.6 µM (active)
CCc1ccnc(NC(=O)Nc2ccc(OCc3ccccc3)cc2)c1	inactive
CCc1nnc(NS(=O)(=O)c2ccc(NS(=O)(=O)c3ccccc3)cc2)s1	inactive
COc1ccccc1-n1cnc2cc(C(=O)NCC3CCCO3)ccc21 (stereo not drawn)	inactive
COc1ccc(OC)c(C(c2nnnn2C(C)(C)C)N2CCc3ccccc3C2)c1 (stereo not drawn)	13 µM (active)
COc1cccc(/C=C/c2ccc3ccccc3n2)c1OC(C)=O	16.4 µM (active)
COc1cc(NC(=O)NCC2CCN(Cc3ccc(C)cc3)CC2)cc(OC)c1OC	inactive
Cc1ccc(CNC(=O)Nc2nnc([C@H]3C[C@H](O)[C@@H](CO)O3)s2)cc1	inactive
Cc1cc(C)c(C(N)=O)c(Cl)n1	inactive
CCOc1cccc(C(=O)Nc2nnc(-c3cccs3)s2)c1	inactive
O=C(O)c1ccc2c(c1)N(Cc1ccc(F)cc1)C(=O)c1ccccc1S2=O (stereo not drawn)	14.6 µM (active)
CC(C)(C)c1ccc(C(=O)NCC(c2ccco2)S(=O)(=O)c2ccc(F)cc2)cc1 (stereo not drawn)	20.6 µM (active)
O=C(CCn1c(=S)[nH]c2ccccc2c1=O)NCCCN1CCCC1=O	inactive
O=C(NCc1ccncc1)C(=O)NCc1ccco1	inactive
CC(C)Oc1ccc(Oc2ccc(C(F)(F)F)cn2)cc1	inactive
Cc1cc(-c2ccc(S(=O)(=O)N3CCN(c4cccc(C(F)(F)F)c4)CC3)s2)on1	inactive
CCOc1ccc(CNC(=O)C2CCC(=O)N2C2CCCC2)cc1OC (stereo not drawn)	inactive

SMILES	Potency
COc1ccc(C(=O)COC(=O)C(O)c2ccccc2)c(OC)c1 (stereo not drawn)	inactive
Cc1ccc(N/N=C2\COC(C)(C)CC2=O)cc1	inactive
Fc1ccc(CNc2nc3ccccc3n3nnnc23)cc1	inactive
O=C(O)CN1c2cccc3cccc(c23)S1(=O)=O	inactive
CCCCNC(=O)Nc1c(C)cc(SC#N)cc1C	8.2 µM (active)
Brc1ccccc1C1Nc2cccc3cccc(c23)N1	inactive
O=C(c1c(F)cccc1F)N1CCN(c2ncc(Br)cn2)CC1	inactive
Cc1ccc(S(=O)(=O)N(C)C)cc1NC(=O)COC(=O)/C=C/c1cccs1	inactive
O=C(C1CC(=O)N(C2CCCC2)C1)N1CCN(c2cccc(C(F)(F)F)c2)CC1 (stereo not drawn)	11.6 µM (active)
Nc1cccnc1Sc1ccccc1	inactive
Cc1ccc(CNC(=O)C2(C(F)(F)F)C/C(=C\Cc3ccccc3)CCCO2)o1 (stereo not drawn)	11.6 µM (active)
O=C(O)c1ccccc1/C=N/Nc1ccc(S(=O)(=O)Nc2ccc(Cl)cc2)cc1[N+](=O)[O-]	inactive
CCOC(=O)N1CCN(S(=O)(=O)c2cc3c(cc2C)NC(=O)CO3)CC1	inactive
Cn1c(=O)c2c(ncn2CC(=O)N/N=C/c2cn[nH]c2-c2ccc(F)cc2)n(C)c1=O	inactive
Cc1cc(C)c2nc(N3CCCC3)c(C#N)cc2c1	inactive
COc1ccc(-c2csc(Cc3nc(O)cs3)n2)cc1	14.6 µM (active)
CC(NC(=O)CNC(=O)Cc1cccc2ccccc12)c1ccc(S(N)(=O)=O)cc1 (stereo not drawn)	inactive
Cc1nnsc1C(=O)NCc1c(F)cccc1Cl	inactive
CCCn1nc(C(=O)NNC(=O)CCOc2ccccc2OCC)c2ccccc2c1=O	inactive
CC(NC(=O)c1ccccc1)C(=O)Nc1ccccc1 (stereo not drawn)	inactive
O=C(COC(=O)c1ccc(N2CCCC2=O)cc1)c1ccc(OC(F)F)cc1	inactive
CCOC(=O)c1ccc(COC(=O)c2cc(=O)[nH]c3ccccc23)o1	inactive

SMILES	Potency
COCC1CCCCN1C(=O)c1cc(COc2ccc(C)c(C)c2)on1 (stereo not drawn)	20.6 µM (active)
CCN(CC)CCNC(=O)CCCCCn1c(=O)[nH]c2cc(C(=O)OC)ccc2c1=O	inactive
COC(=O)CCNC(=O)c1ccc2[nH]c(C)c(C)c2c1	inactive
O=C(CC1N=C2c3ccccc3N=C(SCc3cccc(Cl)c3)N2C1=O)NCc1ccc2c(c1)OCO2 (stereo not drawn)	20.6 µM (active)
COc1cc2ccccc2cc1C(=O)N1CCOCC1	inactive
Oc1c(Br)cccc1/C=N/Nc1c(F)c(F)c(F)c(F)c1F	20.6 µM (active)
CC(=O)N1CCN(CC(=O)Nc2ccc(C)c(F)c2)CC1	inactive
CC(C)NC(=O)Nc1ccc2c(c1)C(=O)N([C@H](C)CO)C[C@H](C)[C@@H](CN(C)Cc1ccc(C(F)(F)F)cc1)OCCCC[C@@H](C)O2	inactive
O=C1CCCC2=C1C(c1cccs1)n1nc(SCc3ccccc3)nc1N2 (stereo not drawn)	14.6 µM (active)
COc1ccccc1C(=O)NCCC(=O)NCC(c1ccco1)N1CCCCC1 (stereo not drawn)	inactive
CCCNC(=O)CCC(=O)N1Cc2ccccc2Oc2ncccc21	inactive
CCCCOc1ccc(NC(=O)[C@@H]2CCCN2C(=O)C2CCN(S(=O)(=O)c3ccc(C)cc3)CC2)cc1	inactive
CC(=NC1CCN(Cc2ccccc2)CC1)c1c(O)[nH]c(=O)[nH]c1=O	inactive
CC(=O)Nc1ccc(NC(=O)COc2ccccc2C(=O)Nc2cccc(Cl)c2Cl)cc1	inactive
O=c1ccc(-c2ccc(S(=O)(=O)Nc3ccccc3)o2)n[nH]1	inactive
CC(NC(=O)CN(C)S(=O)(=O)c1ccc(F)cc1)C1CC2CCC1C2 (stereo not drawn)	inactive
CC(NC(=O)C(=O)Nc1nccs1)c1ccccc1 (stereo not drawn)	inactive
O=[N+]([O-])c1ccc(C(S(=O)(=O)Cc2ccccc2)S(=O)(=O)Cc2ccccc2)cc1	18.4 µM (active)
Cc1cccc(C)c1NC(=O)CNC(=O)c1c(C)nn(-c2ccccc2)c1C	inactive
COc1ccccc1NC(=O)c1cc(Cl)nc2ccccc12	inactive
